# Screens from PubChem.
# PINK1 modulator: PINK1 expression modulation; AID 624263; Potency, µM (top dose mostly 76.6 µM), without a hit: at the top dose activation (PINK1 increase), usual class: activators; PINK1 immunofluorescence, high-content cytometry, 24 h; hit rate 0.2% among 410,000; active means well fitted activation curve with a large enough effect; inconclusive means small, poorly fitted or top-dose-only effect; cell line not stated here; further: % of control where 0% means no effect; nearly all actives have a fitted effect of over 65% in size
#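 Measures PINK1 amount and localization on or inside mitochondria by immunofluorescence. Stable cells get compounds at 5 concentrations for 24 hours before fixation and staining; CCCP controls included.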
# TSG101-PTAP inh: blocks PTAP/TSG101 interaction to inhibit HIV-1 budding. Q99816. Fluorescence polarization, FITC-PTAP peptide / Tsg101 binding. Potency, µM (doses to about 115 µM), inactives show at the top dose activity change, negative = inhibition, usual class: inhibitors. 340,000 tested, under 10 active. AID 493005; active means well fitted inhibition curve with a large enough effect in the main read-out, with a control signal flat, not every such curve was filed as active; inconclusive means small, poorly fitted or top-dose-only effect, or effect the other way, or a change in a side signal; inactive means no such curve, though single readings can be large or run the other way; further: % of control where 0% means no effect
# Target sequence (Q99816 whole entry, looked up): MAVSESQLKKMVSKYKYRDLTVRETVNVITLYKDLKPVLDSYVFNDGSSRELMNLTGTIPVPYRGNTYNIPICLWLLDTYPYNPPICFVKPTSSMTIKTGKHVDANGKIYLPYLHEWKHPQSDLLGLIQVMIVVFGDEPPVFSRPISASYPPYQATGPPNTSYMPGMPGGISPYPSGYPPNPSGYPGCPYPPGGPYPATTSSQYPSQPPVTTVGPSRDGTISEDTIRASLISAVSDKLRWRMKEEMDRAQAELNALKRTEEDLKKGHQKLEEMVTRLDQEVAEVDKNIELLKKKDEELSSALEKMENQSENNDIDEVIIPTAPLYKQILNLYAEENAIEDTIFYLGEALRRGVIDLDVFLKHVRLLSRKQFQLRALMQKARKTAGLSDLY
#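 Fluorescence polarization binding of Tsg101 binding domain (10 uM final) to FITC-labeled PTAP peptide (50 nM final) in HEPES pH 7.5 buffer with NaCl, Tween 20, EDTA, TCEP. Compounds added before peptide; binding 20 min at RT.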
# Apoferritin bind: candidate novel general anesthetic via apoferritin binding | P02791 | apoferritin/1-aminoanthracene competitive binding, fluorescence | Potency, µM (titrated, usually from 77.5 µM), for inactives: at the highest dose activity change, negative = displacement, hits mostly inhibitors | hit rate 0.074% among 350,000 | AID 485281; further: on the % scale 0 is the no-effect control and ±100 the full control effect; nearly all actives have a fitted effect of over 20% in size
# Target sequence (P02791 2-175 limits assumed): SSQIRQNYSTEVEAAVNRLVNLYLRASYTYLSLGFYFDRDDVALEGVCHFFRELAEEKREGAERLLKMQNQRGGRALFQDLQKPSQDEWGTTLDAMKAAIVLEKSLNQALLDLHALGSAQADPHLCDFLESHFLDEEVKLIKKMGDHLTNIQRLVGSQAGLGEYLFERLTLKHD
#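 Concentration-response curves derived by four-parameter Hill fitting of normalized fluorescence, where compounds displaced 1-AMA from 10 uM horse apoferritin following a brief 10 min room-temperature incubation; propofol titration acted as positive control.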
# HTT aggregate: mutant huntingtin aggregation inhibition; PC12 HttQ103-GFP aggregates, Acumen cytometry, 40 h; Potency, µM (titrated, usually from 46.1 µM), inactives show top-dose activity change, negative = inhibition, hits mostly inhibitors; hit rate 1.1% among 220,000; further: on the % scale 0 is the no-effect control and ±100 the full control effect; nearly all actives have a fitted effect of over 60% in size
#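 Huntingtin Q103 exon 1–GFP aggregates in induced PC12 cells (100 nM tebufenozide) were quantified by cytometry from lysates, with compounds dosed in titration.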
# Epigenetic derep: epigenetic control regulation, reporter derepression; murine LDR cells, GFP reporter derepression, 30 h; hit rate 0.2% among 280,000; Potency, µM (top dose mostly 53.9 µM), without a hit: top-dose GFP activation, usual class: activators; further: % of control where 0% means no effect; nearly all actives have a fitted effect of over 60% in size
#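 GFP-positive cell count by laser-scanning cytometry (objects 20–120 um) after 30 h, 37 C compound exposure of murine LDR cells; reporter is CMV-GFP integrated at a silenced locus, inducible by HDAC or DNMT inhibitors.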
# HTT ATP protect: cytoprotection in Huntington HTT-Q103 PC12 cell model. Potency, µM (top dose mostly 56.4 µM), without a hit: cytoprotection (ATP increase), usual class: activators. hit rate 0.14% among 230,000. PC12 HTT-Q103 induced, cytoprotection, ATP luminescence, 40 h. AID 1471; further: % of control where 0% means no effect; nearly all actives have a fitted effect of over 45% in size
#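 ATP quantification (ATPlite) reports survival of PC12 cells in which tebufenozide, 100 nM final, switches on Htt exon 1 with 103 glutamines linked to GFP; compounds are titrated.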
# An asterisk follows results filed as active; i = inactive; ? = inconclusive; · = no result shown; [ ] = another dose, or the depositor's remark. The entries come from a sample that favours hits as a whole. Unless noted, the call rests on the fitted dose curve; in most records, active means well fitted curve in the direction sought with a large enough effect; inconclusive means small, poorly fitted or top-dose-only effect, or another doubt; inactive means no such curve, though single readings can be large; an effect the other way counts as inactive or inconclusive. Potency means the concentration at half of the fitted maximal effect.
SMILES,PINK1 modulator,TSG101-PTAP inh,Apoferritin bind,HTT aggregate,Epigenetic derep,HTT ATP protect
COC(=O)C1CCN(Cc2ccc3c(c2)CN(C(=O)c2cc(-c4ccc(C)o4)[nH]n2)CCO3)CC1,1.2%,·,·,·,·,·
CC(C)NC(=O)[C@@H]1C[C@@H](Sc2nc3ccccc3[nH]2)CN1C1Cc2ccccc2C1,-0.7%,·,·,·,·,·
COc1cc2nc(N(C)C)c(CNC3CCOC(C)(C)C3)cc2c(OC)c1OC (centres undefined),-0.3%,·,·,·,·,·
O=C(Nc1ccc(F)cc1)Nc1ccc2snnc2c1,31.6µM*,·,6.0%,·,-3.0%,·
CCOC(=O)/C(=C/C=C1\Sc2ccccc2N1CC)C(C)=O,1.8%,?,-3.2%,-4.1%,?,-11.8%[10 µM]
CCOC(=O)c1sc(NC(=O)CSc2nc(C)cc(C)n2)c(C#N)c1C,10.9%[38.3 µM],0.4%,-12.4%,-11.9%,0.9%,-7.8%
O=c1cc(C(F)(F)F)[nH]c2ccc(OC(F)(F)F)cc12,35.5µM*,-0.6%,-2.8%,-4.7%[9.22 µM],-1.4%,-27.5%[10 µM]
COc1ccc(-c2cc3ccc(O)c(CN4CCCC4)c3oc2=O)cc1OC,1.1%,·,i,·,-0.8%,·
CCOc1ccc2[nH]c(C)cc(=O)c2c1,0.3%,1.0%,-7.0%,-7.3%,-2.3%,-10.0%
CCN1CCC(O)(C#Cc2ccccc2)CC1,1.6%,2.7%,-0.4%,·,·,·
CN1CCN(C2=CC3=CC(=C(C#N)C#N)CCC3CC2)CC1 (centres undefined),?,?,-8.9%,0.316µM*,?,-11.9%
CN1/C(=C\C(=O)C[n+]2ccc3ccccc3c2)C(C)(C)c2ccccc21,44.7µM*,-4.5%,-23.3%,?,0.2%,-51.1%
CCCCN=c1scc(-c2ccc3c(c2)NC(=O)CO3)n1N=C1CCCC1,?,-4.6%,?,?,0.1%,15.2%
CCC1=C[C@@H]2CN(C1)Cc1c([nH]c3ccccc13)[C@@](C(=O)OC)(c1cc3c(cc1OC)N(C)[C@@H]1[C@@](O)(C(=O)OC)[C@H](OC(C)=O)[C@]4(CC)C=CCN5CC[C@]31[C@@H]54)C2,·,·,·,5.62µM*,·,-98.4%
CCCCCc1ccc(OCCCC[n+]2ccccc2)c(CCCCC)c1,3.6%,-0.9%,?,11.2µM*,9.2%,-91.0%
CCN(CC)CCCC(C)Nc1c2ccc(Cl)cc2nc2ccc(OC)cc12 (centres undefined),-0.3%,·,140.4%,·,3.16µM*,-336.6%
Cc1cc(C)nc(NN=C(c2ccccc2)c2ccccc2)n1,2.3%,2.5%,-7.4%,17.8µM*,3.5%,22.2%[10 µM]
Cc1cnc(C)c(-c2cc(F)cc3c2OC(CNC(=O)Cc2ccccc2C)C3)n1 (centres undefined),0.0%,·,·,·,·,·
CCN(CC)/[N+]([O-])=N/OCOC(=O)C(C)c1ccc2cc(OC(C)=O)ccc2c1 (centres undefined),-1.4%,·,·,·,·,·
CCn1c(O)c(/C=N/N=C/c2ccc(OC)cc2)c2cc(C3=NNC(=O)CC3)ccc21,?,?,2.4%,-19.0%[9.22 µM],7.08µM*,0.5%[10 µM]
CCN(CC)c1nc2ccccc2c(N)c1-c1ccccc1,?,-0.8%,?,11.2µM*,-1.5%,-4.6%
CC(C)CN1C(=S)SC(C)(C)C1n1oc(=O)n(-c2ccc(Cl)cc2)c1=O (centres undefined),1.6%[38.3 µM],-3.7%,?,25.1µM*,-0.8%,-24.6%
CCN1/C(=C/C=C/C=C/c2sc3ccccc3[n+]2CC)Sc2ccccc21,?,·,?,3.98µM*,-1.1%,-98.8%
O=C(CN1CCN(c2ncccn2)CC1)N1CCCc2c1c(=O)oc1ccc(O)cc21,3.2%,-1.8%,-7.4%,?,4.7%,20.0%[10 µM]
Cc1ccc2nc(-c3ccccc3C)c(CN(CC3CCCO3)C(=O)c3cccs3)cc2c1 (centres undefined),1.1%,·,·,·,·,·
SMILES,PINK1 modulator,TSG101-PTAP inh,Apoferritin bind,HTT aggregate,Epigenetic derep,HTT ATP protect
CC1=C(C(=O)N(C)C)C(c2cccc(Cl)c2)NC(=O)N1 (centres undefined),-0.6%,-7.7%,-1.5%,3.98µM*,-1.0%,-3.7%[10 µM]
Cc1cccc(Nc2ncnc3ccccc23)c1,0.0%,-5.5%,-6.0%,12.6µM*,0.0%,-6.6%[10 µM]
CN1CCCCCC1=Nc1ccc([N+](=O)[O-])cc1,-0.8%,0.3%,·,·,·,·
CC(=O)C1=C(C)NC(SCC(=O)c2ccccc2)=C(C#N)C1CC(C)C (centres undefined),-0.5%,-3.5%,-22.3%,1.58µM*,-1.0%,-15.5%[0.074 µM]
O=[N+]([O-])c1c(NCCCO)cc(Sc2nc3ccccc3s2)c2nonc12,17.0%[38.3 µM],6.9%,?,6.31µM*,?,-132.2%
C[C@@H]1C[C@@H](CC(=O)NCC2Cc3cccc(-c4ccncc4)c3O2)NC(=S)N1 (some centres undefined),2.7%,·,·,·,·,·
COc1ccccc1CC(=O)Nc1ccccc1O,-1.4%[38.3 µM],-1.4%,?,-15.1%,-3.8%,-18.8%
O=C(O)Cc1coc2ccc3ccccc3c12,?,1.6%,-7.0%,22.6%,-5.5%,·
CCOc1ccc(C(C)NC(=S)NC2CCCCC2)cc1 (centres undefined),?,-3.2%,-21.1%,0.562µM*,4.9%,8.6%[10 µM]
Cc1ccc(-c2nc3cnccn3c2Nc2ccc(C(C)C)cc2)o1,1.5%,·,·,·,·,·
O=C1CC(c2ccccc2)Cc2[nH]c(=O)c(-c3nc(-c4ccc(Cl)cc4)cs3)cc21 (centres undefined),9.1%,·,-9.9%,·,2.6%,·
COc1ccc(CNc2nc(-c3ccccc3OC)nc3ccccc23)c(OC)c1,?,·,-15.3%,·,-2.4%,-75.0%
Cc1ncc2c(c1CNS(=O)(=O)N(C)C)CCN(C(=O)c1ccc(F)cc1Cl)C2,-0.1%,·,·,·,·,·
COc1ccccc1Oc1nc2c(C)cccn2c(=O)c1/C=C(\C#N)c1nc2ccccc2[nH]1,25.1µM*,·,-9.0%,·,12.6µM*,·
CNC1=C(N(C(C)=O)c2ccc(Br)cc2)C(=O)c2ccccc2C1=O,-0.4%,-0.6%,-15.1%,11.2µM*,-2.2%,·
O=[N+]([O-])c1ccc(/C=N/Nc2nc(N3CCCCCC3)nc(N3CCCCCC3)n2)o1,10.3%,-1.4%,-18.4%,7.08µM*,?,-14.6%[10 µM]
COc1ccc(C(=O)N/N=C/c2c(CO)cnc(C)c2O)cc1,-0.6%,-4.5%,500.5%,31.6µM*,2.6%,-77.2%
Cc1c(NS(=O)(=O)c2ccc3c(c2)OCCO3)cccc1-c1nc2cccnc2s1,2.0%,1.2%,-7.5%,8.91µM*,-1.1%,30.1%[10 µM]
CCOC(=O)c1sc(NC(=O)c2cccnc2)c(C#N)c1C,0.5%,0.2%,-13.1%,-13.9%,4.3%,-13.9%
